# The campaign covered roughly 5,500 compounds. About 2,000 (36%) were called active. Not shown: some 18% with an inconclusive outcome. Some of the results follow. Values without a mark were called inactive. Rule as the data show it: active = normalized growth mostly below about 0.91 (no sharp cut-off); inconclusive = no clear call, values can overlap the other calls; inactive = mostly above about 0.92.
# Experiment: chemical genetic growth profiling, strain panel (AID 1159580);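 also: tested at 20 µM; growth read once vehicle control cultures reached saturation at 30 °C; 1 = growth at the plate median or of vehicle wells; lower values mean less growth of the strain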
# Settings: S. cerevisiae deletion strains, growth OD
compound,measurement,setting,value
[Li+],normalized growth,"locus YAL013W, strain DEP1, stronger effect = lower value",1.01
same,normalized growth,"locus YAL040C, strain CLN3, stronger effect = lower value",0.996
same,normalized growth,"locus YCL061C, strain MRC1 (second series), stronger effect = lower value",1.01
same,normalized growth,"locus YDR150W, strain NUM1, stronger effect = lower value",1.02
same,normalized growth,"locus YDR363W, strain ESC2, stronger effect = lower value",1.01
same,normalized growth,"locus YER002W, strain NOP16, stronger effect = lower value",1
same,normalized growth,"locus YGR229C, strain SMI1, stronger effect = lower value",1.02
same,normalized growth,"locus YMR307W, strain GAS1, stronger effect = lower value",0.994
same,normalized growth,"locus YNL175C, strain NOP13, stronger effect = lower value",1
same,normalized growth,"locus YNL197C, strain WHI3, stronger effect = lower value",1.02
same,normalized growth,"locus YNL224C, strain SQS1, stronger effect = lower value",1
same,normalized growth,"locus YOR083W, strain WHI5 (second series), stronger effect = lower value",1.01
same,normalized growth,"locus YPL241C, strain CIN2, stronger effect = lower value",1.01
c1ccc(-c2ccc(C(c3ccccc3)n3ccnc3)cc2)cc1 (configuration not stated),normalized growth,"locus YAL021C, strain ccr4, stronger effect = lower value",0.0644 (active)
same,normalized growth,"locus YAL026C, strain drs2, stronger effect = lower value",0.0618 (active)
same,normalized growth,"locus YAL030W, strain snc1, stronger effect = lower value",0.0587 (active)
same,normalized growth,"locus YBL061C, strain skt5, stronger effect = lower value",0.0709 (active)
same,normalized growth,"locus YBR009C, strain hhf1, stronger effect = lower value",0.0624 (active)
same,normalized growth,"locus YBR023C, strain chs3, stronger effect = lower value",0.0697 (active)
same,normalized growth,"locus YBR171W, strain sec66, stronger effect = lower value",0.0929 (active)
same,normalized growth,"locus YBR231C, strain swc5, stronger effect = lower value",0.0689 (active)
same,normalized growth,"locus YBR279W, strain paf1, stronger effect = lower value",0.0719 (active)
same,normalized growth,"locus YCL011C, strain gbp2, stronger effect = lower value",0.0606 (active)
same,normalized growth,"locus YCL016C, strain dcc1, stronger effect = lower value",0.0733 (active)
same,normalized growth,"locus YCL069W, strain vba3, stronger effect = lower value",0.066 (active)
same,normalized growth,"locus YCR088W, strain abp1, stronger effect = lower value",0.0692 (active)
same,normalized growth,"locus YDL005C, strain med2, stronger effect = lower value",0.0767 (active)
same,normalized growth,"locus YDL040C, strain nat1, stronger effect = lower value",0.0668 (active)
same,normalized growth,"locus YDR001C, strain nth1, stronger effect = lower value",0.067 (active)
same,normalized growth,"locus YDR069C, strain doa4, stronger effect = lower value",0.0703 (active)
same,normalized growth,"locus YDR137W, strain rgp1, stronger effect = lower value",0.127 (active)
same,normalized growth,"locus YDR159W, strain sac3, stronger effect = lower value",0.0937 (active)
same,normalized growth,"locus YDR195W, strain ref2",0.13 (active)
same,normalized growth,"locus YDR297W, strain sur2, stronger effect = lower value",0.0659 (active)
same,normalized growth,"locus YDR334W, strain swr1, stronger effect = lower value",0.0716 (active)
same,normalized growth,"locus YDR335W, strain msn5, stronger effect = lower value",0.0638 (active)
same,normalized growth,"locus YDR392W, strain spt3, stronger effect = lower value",0.0713 (active)
same,normalized growth,"locus YEL003W, strain gim4, stronger effect = lower value",0.0535 (active)
same,normalized growth,"locus YEL037C, strain rad23, stronger effect = lower value",0.0622 (active)
same,normalized growth,"locus YEL061C, strain CIN8 (second series), stronger effect = lower value",0.0652 (active)
same,normalized growth,"locus YER015W, strain faa2, stronger effect = lower value",0.0699 (active)
same,normalized growth,"locus YER016W, strain bim1, stronger effect = lower value",0.0698 (active)
same,normalized growth,"locus YER111C, strain swi4, stronger effect = lower value",0.0902 (active)
same,normalized growth,"locus YER155C, strain BEM2 (second series), stronger effect = lower value",0.0914 (active)
same,normalized growth,"locus YFR010W, strain ubp6, stronger effect = lower value",0.0846 (active)
same,normalized growth,"locus YGL167C, strain pmr1, stronger effect = lower value",0.124 (active)
same,normalized growth,"locus YGL173C, strain kem1, stronger effect = lower value",0.0886 (active)
same,normalized growth,"locus YGL227W, strain vid30, stronger effect = lower value",0.077 (active)
same,normalized growth,"locus YGL240W, strain doc1, stronger effect = lower value",0.108 (active)
same,normalized growth,"locus YGL253W, strain hxk2, stronger effect = lower value",0.0596 (active)
same,normalized growth,"locus YHR013C, strain ard1, stronger effect = lower value",0.105 (active)
same,normalized growth,"locus YHR027C, strain rpn1, stronger effect = lower value",0.0776 (active)
same,normalized growth,"locus YHR030C, strain SLT2, stronger effect = lower value",0.105 (active)
same,normalized growth,"locus YHR079C, strain IRE1, stronger effect = lower value",0.13 (active)
same,normalized growth,"locus YHR142W, strain chs7, stronger effect = lower value",0.0799 (active)
same,normalized growth,"locus YJL092W, strain hpr5, stronger effect = lower value",0.0642 (active)
same,normalized growth,"locus YJL095W, strain BCK1 (second series), stronger effect = lower value",0.0592 (active)
same,normalized growth,"locus YJL095W, strain BCK1, stronger effect = lower value",0.127 (active)
same,normalized growth,"locus YJL115W, strain asf1, stronger effect = lower value",0.087 (active)
same,normalized growth,"locus YJL129C, strain trk1, stronger effect = lower value",0.102 (active)
same,normalized growth,"locus YJL154C, strain vps35, stronger effect = lower value",0.0754 (active)
same,normalized growth,"locus YJL164C, strain tpk1, stronger effect = lower value",0.0615 (active)
same,normalized growth,"locus YJL166W, strain qcr8, stronger effect = lower value",0.0657 (active)
same,normalized growth,"locus YJL187C, strain SWE1, stronger effect = lower value",0.0683 (active)
same,normalized growth,"locus YJR066W, strain TOR1, stronger effect = lower value",0.0151 (active)
same,normalized growth,"locus YKL160W, strain elf1, stronger effect = lower value",0.0739 (active)
same,normalized growth,"locus YKR026C, strain gcn3, stronger effect = lower value",0.0725 (active)
same,normalized growth,"locus YKR091W, strain srl3, stronger effect = lower value",0.066 (active)
same,normalized growth,"locus YLL001W, strain dnm1, stronger effect = lower value",0.0668 (active)
same,normalized growth,"locus YLL026W, stronger effect = lower value",0.0595 (active)
same,normalized growth,"locus YLL041C, strain sdh2, stronger effect = lower value",0.0629 (active)
same,normalized growth,"locus YLR027C, strain aat2, stronger effect = lower value",0.0596 (active)
same,normalized growth,"locus YLR113W, strain HOG1, stronger effect = lower value",0.164 (active)
same,normalized growth,"locus YLR221C, strain rsa3, stronger effect = lower value",0.0622 (active)
same,normalized growth,"locus YLR258W, strain gsy2, stronger effect = lower value",0.0654 (active)
same,normalized growth,"locus YLR262C, strain YPT6 (second series), stronger effect = lower value",0.0894 (active)
same,normalized growth,"locus YLR320W, strain mms22, stronger effect = lower value",0.0767 (active)
same,normalized growth,"locus YLR342W, strain FKS1, stronger effect = lower value",0.0755 (active)
same,normalized growth,"locus YLR357W, strain rsc2, stronger effect = lower value",0.128 (active)
same,normalized growth,"locus YLR370C, strain arc18, stronger effect = lower value",0.0619 (active)
same,normalized growth,"locus YLR384C, strain iki3, stronger effect = lower value",0.0674 (active)
same,normalized growth,"locus YML120C, strain ndi1, stronger effect = lower value",0.0564 (active)
same,normalized growth,"locus YMR058W, strain fet3, stronger effect = lower value",0.068 (active)
same,normalized growth,"locus YMR125W, strain sto1, stronger effect = lower value",0.082 (active)
same,normalized growth,"locus YMR129W, stronger effect = lower value",0.0621 (active)
same,normalized growth,"locus YMR205C, strain PFK2, stronger effect = lower value",0.0925 (active)
same,normalized growth,"locus YMR231W, strain pep5, stronger effect = lower value",0.179 (active)
same,normalized growth,"locus YNL071W, strain lat1, stronger effect = lower value",0.0616 (active)
same,normalized growth,"locus YNL183C, strain NPR1, stronger effect = lower value",0.0338 (active)
same,normalized growth,"locus YNL209W, strain ssb2, stronger effect = lower value",0.0868 (active)
same,normalized growth,"locus YNL248C, strain rpa49, stronger effect = lower value",0.0877 (active)
same,normalized growth,"locus YNL322C, strain KRE1 (second series), stronger effect = lower value",0.08 (active)
same,normalized growth,"locus YNR049C, strain mso1, stronger effect = lower value",0.0653 (active)
same,normalized growth,"locus YOR001W, strain rrp6, stronger effect = lower value",0.075 (active)
same,normalized growth,"locus YOR070C, strain gyp1, stronger effect = lower value",0.0635 (active)
same,normalized growth,"locus YOR080W, strain dia2, stronger effect = lower value",0.0729 (active)
same,normalized growth,"locus YOR083W, strain WHI5, stronger effect = lower value",0.0687 (active)
same,normalized growth,"locus YOR106W, strain vam3, stronger effect = lower value",0.0685 (active)
same,normalized growth,"locus YOR231W, strain MKK1, stronger effect = lower value",0.141 (active)
same,normalized growth,"locus YOR265W, strain rbl2, stronger effect = lower value",0.0651 (active)
same,normalized growth,"locus YOR270C, strain vph1, stronger effect = lower value",0.0985 (active)
same,normalized growth,"locus YOR290C, strain snf2, stronger effect = lower value",0.0719 (active)
same,normalized growth,"locus YPL051W, strain arl3, stronger effect = lower value",0.0743 (active)
same,normalized growth,"locus YPL078C, strain atp4, stronger effect = lower value",0.07 (active)
same,normalized growth,"locus YPL106C, strain sse1, stronger effect = lower value",0.116 (active)
same,normalized growth,"locus YPL240C, strain hsp82, stronger effect = lower value",0.0631 (active)
same,normalized growth,"locus YPL256C, strain CLN2, stronger effect = lower value",0.153 (active)
